Assay results: PubChem BioAssay (NCATS)
Records with an inconclusive call do not appear. The source made the active and inactive calls. Unless noted, calls follow the shape of the dose curve; as a rule, active = well fitted curve in the direction sought with a large enough effect; inconclusive = small, poorly fitted or top-dose-only effect, or another doubt; inactive = no such curve, though single readings can be large; an effect the other way counts as inactive or inconclusive.

Columns and labels:
[1] = Validation of Assay for Modulators of Lamin A Splicing (AID 1459; active = well fitted curve in the direction sought with a large enough effect in the signal ratio; the % refers to the signal ratio;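 also: cells exposed to compound for two days before reading; ratio rise marks activators and ratio drop marks inhibitors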); conditions: Lamin A splicing dual RFP/GFP fluorescence reporter; series mostly up to 9.22 µM
Procedure, shortened: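 Readout: ratio of GFP (500-530 nm) to RFP (575-640 nm) total object intensity by 488 nm laser-scanning cytometry after 48 hrs. Cells were HeLa S3 clones carrying lamin A-EGFP minigene plus DsRed2 viability reporter; vehicle 0.5% DMSO final.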

[2] = molecular target: Alpha-galactosidase A (Homo sapiens) (UniProt P06280); test: Counterscreen for Glucocerebrosidase Inhibitors: qHTS Assay for Human alpha-Galactosidase at pH 4.5 (AID 992); conditions: purified enzyme, fluorogenic substrate; series mostly up to 76.9 µM
Sequence of Alpha-galactosidase A (Homo sapiens) (P06280 whole entry, looked up): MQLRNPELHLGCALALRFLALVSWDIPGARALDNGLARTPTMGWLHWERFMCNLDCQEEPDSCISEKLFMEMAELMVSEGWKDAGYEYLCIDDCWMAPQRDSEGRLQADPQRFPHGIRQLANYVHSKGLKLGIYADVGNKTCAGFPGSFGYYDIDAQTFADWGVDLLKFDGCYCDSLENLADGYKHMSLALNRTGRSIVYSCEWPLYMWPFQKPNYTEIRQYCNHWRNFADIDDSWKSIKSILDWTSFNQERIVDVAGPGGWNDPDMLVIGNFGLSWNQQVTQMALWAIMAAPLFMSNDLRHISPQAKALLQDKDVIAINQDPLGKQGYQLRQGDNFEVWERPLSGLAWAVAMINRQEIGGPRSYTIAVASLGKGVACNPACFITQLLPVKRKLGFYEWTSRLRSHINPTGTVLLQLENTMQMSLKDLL
Procedure, shortened: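 Fluorogenic 4-MU alpha-D-galactoside (80 uM) hydrolysis, 2 nM enzyme, pH 4.5 citrate buffer + 0.005% Tween-20; 20 min RT; NaOH/glycine pH 10 stop; Ex365/Em440. Compounds titrated 0.7 nM–77 uM; Hill-equation AC50.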

[3] = Cell Viability - LYMP2-021 (AID 974); conditions: LYMP2-021 lymphoblastoid cells viability; series mostly up to 92.2 µM;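 also: compound exposure lasts 24 hours at 37 °C; nearly all actives have a fitted effect of over 55% in size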
Procedure, shortened: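 In qHTS format, compounds are tested against 2500 lymphoblastoid cells per well for 24 h; viable cell number is inferred from ATP-driven luciferase light, and Hill-equation fitting yields AC50 values.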

[4] = Cell Viability - LYMP2-023 (AID 975); conditions: LYMP2-023 lymphoblastoid cell viability; series mostly up to 92.2 µM;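 also: cellular ATP measured by luciferase luminescence as viability proxy; nearly all actives have a fitted effect of over 55% in size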
Procedure, shortened: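 In this qHTS, ATP-based luciferase luminescence (CellTiter-Glo) is quantified in human lymphoblastoid cells after 24 hr compound treatment at 37 C; tetraoctylammonium bromide serves as positive control. Concentration-response curves are Hill-fitted to give AC50.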

[5] = Cell Viability - LYMP2-025 (AID 976); conditions: LYMP2-025 lymphoblastoid cell viability; series mostly up to 92.2 µM
Procedure, shortened: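 Luminescent ATP readout after 24 hr treatment of a human lymphoblastoid line (LYMP2-025, 2500 cells/well, 37 C). Reagent developed 30 min at room temperature; AC50 fitted with the Hill equation.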

[6] = Cell Viability - LYMP2-002 (AID 977); conditions: LYMP2-002 lymphoblastoid cell viability, qHTS; series mostly up to 92.2 µM;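 also: compound exposure lasted 24 h at 37 °C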
Procedure, shortened: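 Human lymphoblastoid cells (2500/well) in complete medium were preincubated 5 hr at 37 C, then exposed to compounds for 24 hr at 37 C. Intracellular ATP was read by CellTiter-Glo luminescence; AC50 came from Hill-equation concentration-response fits.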

[7] = Cell Viability - LYMP2-006 (AID 978); conditions: LYMP2-006 lymphoblastoid cell viability, qHTS; series mostly up to 92.2 µM; also: nearly all actives have a fitted effect of over 60% in size
Procedure, shortened: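 qHTS, 1536-well; 2500 cells/well, 5 hr 37 C; cpd 24 hr 37 C; CellTiter-Glo 30 min RT; luminescence. Tetraoctylammonium bromide pos. ctrl. AC50 via Hill eqn.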

[8] = Cell Viability - LYMP2-007 (AID 979); conditions: LYMP2-007 lymphoblastoid cell viability; series mostly up to 92.2 µM;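 also: cells exposed to compound for 24 h before reading; nearly all actives have a fitted effect of over 60% in size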
Procedure, shortened: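 Measured via luciferase-based ATP quantitation: lymphoblastoid cells, 24 hr compound exposure at 37 C, AC50 from Hill fits.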

[9] = Cell Viability - LYMP2-008 (AID 980); conditions: LYMP2-008 lymphoblastoid cell viability, qHTS; series mostly up to 92.2 µM; also: nearly all actives have a fitted effect of over 60% in size
Procedure, shortened: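 Measured: ATP-dependent luminescence, proportional to viable cell number, in human lymphoblastoid cells treated 24 hr with compound in complete culture medium. Values are AC50s from Hill-equation modelling of qHTS titrations.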

[10] = Cell Viability - LYMP2-010 (AID 981); conditions: LYMP2-010 lymphoblastoid cell viability, qHTS; series mostly up to 92.2 µM; also: nearly all actives have a fitted effect of over 55% in size
Procedure, shortened: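 This 24 hr viability screen uses LYMP2-010 lymphoblastoid cells, quantifies ATP via luciferase luminescence, and derives AC50 from Hill fits of qHTS concentration-response data.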

[11] = Cell Viability - LYMP2-012 (AID 982); conditions: LYMP2-012 lymphoblastoid cell viability qHTS; series mostly up to 92.2 µM;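 also: cellular ATP by luciferase luminescence where a drop means cytotoxicity; cells exposed to compound for one day before reading; nearly all actives have a fitted effect of over 55% in size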
[12] = Cell Viability - LYMP2-014 (AID 983); conditions: LYMP2-014 lymphoblastoid cells, viability qHTS; series mostly up to 92.2 µM; also: nearly all actives have a fitted effect of over 50% in size
Procedure, shortened: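 Quantitative HTS in lymphoblastoid cells: 24 hr compound exposure, then CellTiter-Glo ATP luminescence. Positive control was tetraoctylammonium bromide, 6.4pM to 92 uM.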

[13] = Cell Viability - LYMP2-016 (AID 984); conditions: LYMP2-016 lymphoblastoid cell viability, qHTS; series mostly up to 92.2 µM; also: nearly all actives have a fitted effect of over 55% in size
Procedure, shortened: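 qHTS, 1536-well: 2500 LYMP2-016 cells/well, 5 hr 37 C, compound added, 24 hr 37 C, CellTiter-Glo 30 min RT, luminescence. Tetraoctylammonium bromide positive control. AC50 via Hill fit.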

[14] = Cell Viability - LYMP2-018 (AID 985); conditions: LYMP2-018 lymphoblastoid cells, viability (qHTS); series mostly up to 92.2 µM; also: nearly all actives have a fitted effect of over 50% in size
Procedure, shortened: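 In this qHTS viability assay, cells are treated for 24 hr and cellular ATP is quantified by luciferase-based luminescence, with tetraoctylammonium bromide as positive control.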

[15] = Cell Viability - LYMP2-020 (AID 986); conditions: series mostly up to 92.2 µM; also: nearly all actives have a fitted effect of over 55% in size
Procedure, shortened: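 Cells at 2500 per well receive a 24 hr compound exposure at 37 C. Viability is measured as ATP-dependent luciferase luminescence, with AC50 modeled from qHTS concentration-response curves.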

[16] = Cell Viability - LYMP2-022 (AID 987); conditions: LYMP2-022 lymphoblastoid cell viability; series mostly up to 92.2 µM; also: nearly all actives have a fitted effect of over 55% in size
Procedure, shortened: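 In this qHTS cytotoxicity screen, compound titrations were incubated 24 hr at 37 C with human lymphoblastoid cells in complete medium. Luciferase-based ATP luminescence provided the viability signal.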

[17] = Cell Viability - LYMP2-024 (AID 988); conditions: LYMP2-024 lymphoblastoid cell viability; series mostly up to 92.2 µM; also: nearly all actives have a fitted effect of over 60% in size
Procedure, shortened: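 Cells at 2500 per well received compound for 24 hr after a 5 hr settling period. Viability was scored by CellTiter-Glo luminescence, with AC50 from Hill fits.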

[18] = Cell Viability - LYMP2-026 (AID 989); conditions: LYMP2-026 lymphoblastoid cell viability, qHTS; series mostly up to 92.2 µM; also: nearly all actives have a fitted effect of over 50% in size
Procedure, shortened: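 Acute toxicity screen in complete culture medium, with 24 hr compound exposure at 37 C. Viability read as cellular ATP via luciferase reaction, with tetraoctylammonium bromide (6.4pM to 92 uM) as positive control.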

[19] = Cell Viability - LYMP1-002 - Assay at 24 hr (AID 993); conditions: LYMP1-002 lymphoblastoid cells viability; series mostly up to 92.2 µM
Procedure, shortened: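 Viability was judged from intracellular ATP using a luciferase read-out, following a 24-hour compound incubation at 37 C of lymphoblastoid cells seeded at 2500 per well. Concentration-response data were fitted to the Hill equation for AC50.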

[20] = Cell Viability - LYMP1-002 - Assay at 40 hr (AID 994); conditions: LYMP1-002 lymphoblastoid cell viability; series mostly up to 92.2 µM; also: nearly all actives have a fitted effect of over 60% in size
Procedure, shortened: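 Concentration-dependent ATP loss after 40 hr treatment at 37 C defined toxicity; AC50 values were obtained by fitting the standard Hill equation.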

Measured: Potency

NCCCC(N)(C(=O)O)C(F)F (stereo unspecified)
inactive: [1]

CCOC(=O)C1=C[C@@]2(CC)CCCN3CCc4c(n1c1ccccc41)[C@H]32
inactive: [2]

NC(=O)c1cnccn1
inactive: [3] | [4] | [5] | [6] | [7] | [8] | [9] | [10] | [11] | [12] | [13] | [14] | [15] | [16] | [17] | [18] | [2] | [19] | [20]

N=c1nc(N2CCCCC2)cc(N)n1O
inactive: [2] | [1]

O=NN(CCCl)C(=O)NCCCl
inactive: [2]

Cc1cn[nH]c1
inactive: [2]

O=c1[nH]cnc2[nH]ncc12
inactive: [3] | [4] | [6] | [7] | [8] | [9] | [10] | [11] | [12] | [13] | [14] | [15] | [16] | [17] | [18] | [2] | [19] | [20]

CN1CCN(CCCN2c3ccccc3Sc3ccc(C(F)(F)F)cc32)CC1
inactive: [2]

O=C1CCc2cc(OCCCCc3nnnn3C3CCCCC3)ccc2N1
inactive: [2]

CC(=O)Oc1ccccc1C(=O)O
inactive: [3] | [4] | [5] | [6] | [7] | [8] | [9] | [10] | [11] | [12] | [13] | [14] | [15] | [16] | [17] | [18] | [2] | [19] | [20] | [1]

CCCCNc1cc(C(=O)O)cc(S(N)(=O)=O)c1Oc1ccccc1
inactive: [2] | [1]

CCCC(CCC)C(=O)O
inactive: [3] | [4] | [5] | [6] | [7] | [8] | [9] | [10] | [11] | [12] | [13] | [14] | [15] | [16] | [17] | [18] | [2] | [19] | [20]
